# The antibiotic and cytotoxicity screens of Wong et al. (2023)
# In all, about 39,000 compounds went through this assay and about 3,300 (8.5%) were called active. Only a selection was taken, and actives are over-represented in it overall.
# System: HepG2
# Assay: cytotoxicity call (relative viability < 0.9)
# Conditions: 10 µM
row,Structure (SMILES),cytotoxicity call
1,O[C@H]1CNC[C@@H]1N1CCCCC1,inactive
2,CC(C)(C)[C@H]1CC[C@@]2(CC1)C[C@@H](C[Si](C)(C)C)OO2,inactive
3,COc1ccc2cc(CCN)c(=O)[nH]c2c1,inactive
4,CN1CCN(c2nc(=O)c3c([nH]2)CCCC3)CC1,inactive
5,COc1ccc(OC(=O)N(C)C[C@H]2OCc3ccccc3-c3c(n(C)c4ccccc34)C(=O)N([C@@H](C)CO)C[C@H]2C)cc1,inactive
6,O=C(O)/C=C/CO,inactive
7,CN(C)C(=O)CN1C[C@H]2CON[C@@H]2C1,inactive
8,Nc1nc(Cl)ncc1[N+](=O)[O-],inactive
9,CC12CCC3C(CCC4CC(O)CCC43C)C1CCC2O (stereo not drawn),inactive
10,CC(C)NC(=O)[C@H]1CCS(=O)(=O)[C@H]2CNC[C@@H]12,inactive
11,Nc1nc(N)nc(NC2CC2)n1,inactive
12,CO[C@H]1[C@@H](O)[C@@H](C)O[C@H](O[C@H]2CC[C@@]3(C)[C@H]4CC[C@@]5(C)[C@@H](C6=CC(=O)OC6)CC[C@]5(O)[C@@H]4CC[C@]3(O)C2)[C@@H]1O,inactive
13,CC(=O)[O][Hg][c]1ccccc1,active
14,CC(C)c1csc(CCN)n1,inactive
15,C[C@@H](N)Cc1ccc2occc2c1,inactive
16,COC(=O)C1=CCCN(C)C1,inactive
17,C[C@@H]1CN([C@H](C)CO)C(=O)CCCn2nncc2CO[C@H]1CN(C)C(=O)Oc1ccc2ccccc2c1,inactive
18,Nc1ncccc1CN1CC[C@]2(CC(=O)NC2=O)C1,inactive
19,CC1(C)CCC(C)(C)c2cc(-c3csc(CC#N)n3)ccc21,inactive
20,C1CCC(NC2CCCC2)CC1,inactive
21,CN1CC(CNC(=O)OCc2ccccc2)CC2c3cccc4c3c(cn4C)CC21 (stereo not drawn),active
22,COc1ccc(OC(=O)N(C)C[C@@H]2OCc3ccccc3-c3c(n(C)c4ccccc34)C(=O)N([C@@H](C)CO)C[C@@H]2C)cc1,inactive
23,COC(N)=O,inactive
24,[O-][n+]1ccccc1[S][Zn][S]c1cccc[n+]1[O-],active
25,C[C@H](CO)N1C[C@H](C)[C@@H](CN(C)C(=O)Oc2ccc3ccccc3c2)OCc2cn(nn2)CCCC1=O,inactive
26,O[C@H]1C2CN3CCN(C2)CC1(c1ccccc1)C3,inactive

row,Structure (SMILES),cytotoxicity call
1,[N-]=[N+]=CC(=O)OCC(N)C(=O)O (stereo not drawn),active
2,NCCO.NCCO.O[AsH]O[AsH]O (stereo not drawn),active
3,Cc1cc([N+](=O)[O-])cnc1N1CCNCC1,inactive
4,N[C@@]1(C(=O)O)CC[C@@H](C(=O)O)C1.N[C@]1(C(=O)O)CC[C@H](C(=O)O)C1,inactive
5,CN1CCN(C(=O)[C@H]2C[C@H]3CN(c4ncccn4)C[C@@H]3N2C)CC1,inactive
6,O.O=P1(N(CCCl)CCCl)NCCCO1 (stereo not drawn),inactive
7,Cc1ccc(OC(=O)N(C)C[C@@H]2OCc3ccccc3-c3c(n(C)c4ccccc34)C(=O)N([C@@H](C)CO)C[C@@H]2C)cc1,inactive
8,CC(=O)O.Cc1cc2c(C(C)C)c(O)c(O)c(C=O)c2c(O)c1-c1c(C)cc2c(C(C)C)c(O)c(O)c(C=O)c2c1O,inactive
9,COC(=O)[C@H]1[C@H]2CO[C@@H]1CN2,inactive
10,"CC1(C)C(=O)C2OC2C2(C)C1CC(O)C1(C)C2CCC2(C)C(c3ccoc3)OC(=O)C3OC321 (stereo not drawn) [1,2alpha-EPOXYDEACETOXYDIHYDROGEDUNIN ]",inactive
11,O=C(c1ccco1)N1[C@@H]2CC[C@H]1CNC2,inactive
12,CN1CCc2cc3c(cc2C1O)OCO3.Cl (stereo not drawn),inactive
13,NCc1cccnc1,inactive
14,Br.COC(=O)C1=CCCN(C)C1,active
15,COc1cccc(-c2ccc3c(CCN)c[nH]c3c2)c1,active
16,CCCCCCCCCCCCCCCC[N+](C)(C)C.[Br-],active
17,N#Cc1cnccn1,inactive
18,Cc1cccc([C@H](CN)N(C)C)c1,inactive
19,O=C([O-])CCCO.[Na+],inactive
20,OC1(c2cccnc2)CCNCC1,inactive
21,c1cnc2[nH]cc(CN3CCNCC3)c2c1,inactive
22,Cc1cc(C2=NO[C@](c3cc(Cl)cc(Cl)c3)(C(F)(F)F)C2)ccc1C(=O)NCC(=O)NCC(F)(F)F,inactive
23,COc1ccc([C@H]2CC(=O)N3CCNC[C@@H]23)cc1,inactive
24,CCOC(OCC)P(=O)(O)CCCN,inactive
25,c1cnc(N[C@@H]2CO[C@@]3(CCNC3)C2)cn1,inactive
26,CC12CCC3C(CC=C4CC(O)CCC43C)C1CCC2=O (stereo not drawn),inactive

row,Structure (SMILES),cytotoxicity call
1,CC(C)(C)CC(=O)N1C[C@H]2C[C@@H]1CN2,inactive
2,COC(=O)[C@@H]1C(=O)NC[C@H]1C(C)C,inactive
3,CN1CCN([C@@H](CN)c2ccc3c(c2)OCO3)CC1,inactive
4,CCCCCCCCCCCCCCCC[n+]1ccccc1,active
5,CCC(C(=O)[O-])C1CCC(C)C(C(C)C(O)C(C)C(=O)C(CC)C2OC3(C=CC(O)C4(CCC(C)(C5CCC(O)(CC)C(C)O5)O4)O3)C(C)CC2C)O1.[Na+] (stereo not drawn),active
6,CN(C)C(=S)SSC(=S)N(C)C,active
7,O=C(NCNC(=O)N[C@H]1C(=O)NC(=O)N1CO)N[C@H]1C(=O)NC(=O)N1CO,inactive
8,Cc1ccc(CC2(N)CC2)cc1,inactive
9,C[C@H]1CN([C@@H](C)CO)C(=O)CCCn2cc(nn2)CO[C@@H]1CN(C)C(=O)Oc1cccc2ccccc12,inactive
10,COC(=O)[C@]1(Cc2ccccc2CN=[N+]=[N-])N=C(c2ccc(OCCCO)cc2)O[C@@H]1c1ccccc1CN=[N+]=[N-],active
11,NCC(=O)Nc1ccc(Br)cc1C(=O)c1ccccc1,inactive
12,CN(CC[C@@H](N)CC(=O)N[C@H]1C=C[C@H](n2ccc(N)nc2=O)O[C@@H]1C(=O)O)C(=N)N,inactive
13,OC[C@H]1O[C@@H](Oc2ccc(/C=C/c3cc(O)cc(O)c3)cc2O)[C@H](O)[C@@H](O)[C@@H]1O,inactive
14,COc1ccc([C@@H](CN)C(C)C)cc1OC,inactive
15,N[C@H]1Cc2ccccc2[C@@H]1O,inactive
16,COc1ccc2c3c([nH]c2c1)C(C)=NCC3,inactive
17,NCCNC[C@@H](N)CCCNC(N)=N[N+](=O)[O-].O=CC(F)(F)F,inactive
18,O=S(=O)(O)O.Oc1cccc2cccnc12,active
19,c1ccc2c(c1)[nH]c1cnccc12,inactive
20,CS(=O)(=O)C1C[C@H]2CC[C@@H](C1)N2 (stereo partly drawn),inactive
21,CC(=O)N[C@H]1C(=O)NC(=S)N(c2ccccc2)C1=O,inactive
22,CCN1CCN(c2nc([N+](=O)[O-])nn2C)CC1,inactive
23,NC[C@@H]1CCCN2CCCC[C@H]12,inactive
24,O.O=c1ccc2cc(OC3OC(CO)C(O)C(O)C3O)c(O)cc2o1 (stereo not drawn),inactive
25,CCN(CC)CCOC(=O)C(O)(c1ccccc1)c1ccccc1.Cl,inactive
26,Nc1ccccc1N1CCNCC1,inactive

row,Structure (SMILES),cytotoxicity call
1,O[C@@H]1[C@@H]2C[C@H]3[C@H]1N[C@@H]1C[C@@H]2[C@@H]3[C@H]1O,inactive
2,CO/C1=C\C(C)=C\[C@@H](C)[C@@H](O)[C@@H](C)C/C(C)=C/C=C/[C@H](OC)[C@@H]([C@@H](C)[C@@H](O)[C@H](C)C(=O)/C=C/[C@H](C)[C@H](O)C(C)C)OC1=O,inactive
3,C[C@H]1CN([C@@H](C)CO)C(=O)CCCn2cc(nn2)CO[C@@H]1CN(C)C(=O)Oc1ccc2ccccc2c1,inactive
4,O=C1C[C@@H](c2ccc(O)cc2)CN1,inactive
5,NNc1ccn([C@@H]2O[C@H](CO)[C@@H](O)[C@H]2O)c(=O)n1,inactive
6,O=C(O)[C@H]1N[C@H]2CC[C@@H]1C2,inactive
7,O=C(c1ccco1)N1C[C@H]2CN[C@@H](C2)C1,inactive
8,N#CCCN1CCCC2(CCCC2)C1,inactive
9,CC1CCC2C(C)C(=O)OC3OC4(C)CCC1C32OO4 (stereo not drawn),inactive
10,Cc1nc(N)sc1CCN,inactive
11,CCCN1CC(CSC)CC2c3cccc4[nH]cc(c34)CC21.CS(=O)(=O)O (stereo not drawn),inactive
12,CC(C)=CCCC1(C)C=Cc2c(O)c3c(c(CC=C(C)C)c2O1)OC12C(=CC4CC1C(C)(C)OC2(CC=C(C)C(=O)O)C4O)C3=O (stereo not drawn),inactive
13,CN(C)C1=NC(=O)C2(CCNCC2)N1,inactive
14,CCS(=O)(=O)N1C[C@@H]2CCN[C@@H]2C1,inactive
15,CC(=O)O[C@H]1C[C@@H]2CC[C@@H]3[C@H](CC[C@@]4(C)[C@H]3C[C@H]([N+]3(C)CCCCC3)[C@@H]4OC(C)=O)[C@@]2(C)C[C@@H]1[N+]1(C)CCCCC1,inactive
16,CN1C[C@@H]2c3nc(N(C)C)ncc3CS(=O)(=O)[C@H]2C1,inactive
17,Cl.Clc1ccc(C(OCCN2CCCCC2)c2ccccc2)cc1 (stereo not drawn),active
18,O=C(O)CCl,inactive
19,COC(=O)[C@]1(Cc2ccccc2CN=[N+]=[N-])N=C(c2ccc(OCCCO)cc2)O[C@@H]1c1ccccc1N=[N+]=[N-],active
20,O=[As]O[As]=O (stereo not drawn),active
21,O=C1CC2OCC=C3CN4CCC56c7ccccc7N1C5C2C3CC46.O=S(=O)(O)O (stereo not drawn),active
22,COc1cc(C(=O)O)cc(OC)c1OC,inactive
23,CC1(C)C(O)CC(O)C2(C)C1CC(=O)C1(C)C2CCC2(C)C(c3ccoc3)OC(=O)C3OC321 (stereo not drawn),inactive
24,O=C1N[C@@H]2C(=C[C@H](O)[C@@H](O)[C@H]2O)c2cc3c(c(O)c21)OCO3,active
25,COc1cc2c(cc1O)CCNC2C (stereo not drawn),inactive
